Shown are actives, neighbours in structure and some others; about 12% of the full set was active somewhere.
G9a block = inhibitors of human histone lysine methyltransferase G9a | AID 504332 | Potency, µM (top dose mostly 102 µM), for the others: at the highest dose activity, negative = inhibition, hits mostly inhibitors | hit rate 8.8% among 350,000 | Q96KQ7 | G9a H3K9 monomethylation, AlphaScreen, 2 h; also: % is scaled to controls: 0 for no effect and ±100 for the full control effect; nearly all actives have a fitted effect of over 75% in size
Target sequence (Q96KQ7 913-1193 limits assumed): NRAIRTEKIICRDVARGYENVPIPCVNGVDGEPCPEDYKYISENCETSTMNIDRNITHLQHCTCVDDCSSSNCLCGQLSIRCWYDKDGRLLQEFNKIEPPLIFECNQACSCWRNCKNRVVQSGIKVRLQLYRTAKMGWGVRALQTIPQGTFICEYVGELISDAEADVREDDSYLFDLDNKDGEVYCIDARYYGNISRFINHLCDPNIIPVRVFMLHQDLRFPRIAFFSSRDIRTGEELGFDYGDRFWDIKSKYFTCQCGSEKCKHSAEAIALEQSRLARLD
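Chemiluminescent proximity detection of H3K9 monomethylation, read after 10 min bead incubation in the dark. Reaction: 20 nM G9a, 500 nM biotin-H3K9 peptide, 20 uM SAM cofactor, 2 h, room temperature, following 15 min enzyme-compound preincubation.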
JMJD2A Tudor inh = blocks the human JMJD2A Tudor domain | O75164 | AlphaScreen JMJD2A-Tudor / H3K4me3 peptide binding | Potency, µM (doses to about 114 µM), without a hit: at the top dose activity change, negative = inhibition, hits mostly inhibitors | hit rate 4.4% among 390,000 | AID 504339; also: % is scaled to controls: 0 for no effect and ±100 for the full control effect; nearly all actives have a fitted effect of over 50% in size
BAZ2B block = blocks human BAZ2B; Q9UIF8; AlphaScreen BAZ2B-H3K14Ac peptide displacement; Potency, µM (titrated, usually from 114 µM), for the others: at the highest dose activity change, negative = inhibition, hits mostly inhibitors; hit rate 4.4% among 360,000; AID 504333; also: % is scaled to controls: 0 for no effect and ±100 for the full control effect; nearly all actives have a fitted effect of over 60% in size
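In this displacement format the biotinylated H3(5-23) peptide acetylated at Lys14 serves as ligand at 50 nM, with BAZ2B at 50 nM in PBS pH 7.4 containing 0.01% Tween-20. Donor and acceptor beads are 10 ug/mL final.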
PLK1 PBD inh = blocks phosphopeptide binding to human PLK1 polo-box domain. Potency, µM, without a hit: max response, negative = inhibition, hits mostly inhibitors. AID 720504. hit rate 2.8% among 360,000. Plk1 PBD binding of FITC phosphopeptide, fluorescence polarization; also: series mostly up to about 57 µM; % is scaled to controls: 0 for no effect and ±100 for the full control effect; nearly all actives have a fitted effect of over 65% in size
HP1b binding inh = blocks HP1-beta chromodomain binding to methylated histone tails. P83916. AlphaScreen HP1-beta / biotin-H3K9me3 peptide binding. Potency, µM (highest dose often 114 µM), inactives show top-dose activity change, negative = inhibition, usual class: inhibitors. hit rate 0.56% among 390,000; also: nearly all actives have a fitted effect of over 70% in size
Target sequence (P83916 whole entry, looked up): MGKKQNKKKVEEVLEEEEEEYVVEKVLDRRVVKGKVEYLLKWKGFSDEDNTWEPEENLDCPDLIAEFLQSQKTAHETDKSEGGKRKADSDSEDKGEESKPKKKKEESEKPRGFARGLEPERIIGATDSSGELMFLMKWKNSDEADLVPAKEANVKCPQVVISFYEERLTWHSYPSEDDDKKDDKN
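HP1-beta protein (50 nM final) preincubated 30 min at room temperature with biotinylated H3(1-18)K9me3 peptide (50 nM) in PBS pH 7.4, 0.01% Tween-20, then compound added for 30 min. AlphaScreen streptavidin donor/nickel chelate acceptor beads (10 ug/mL final), 30 min dark, luminescence read.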
Sfp inh = inhibitors of Bacillus subtilis Sfp phosphopantetheinyl transferase | Q9F4F7 | Biochemical Sfp PPTase activity, qHTS | Potency, µM, for the others: largest response in the series, negative = inhibition, usual class: inhibitors | hit rate 3.5% among 310,000 | AID 1490;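 also: the enzyme is Sfp with the accession as filed and its product quenches rhodamine fluorescence; 0% = enzyme reaction without inhibitor and -100% = no enzyme wells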
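Compounds were incubated with enzyme (final 15 nM) for 15 min at room temperature before substrate addition started the reaction. Fluorescence at 525 nm excitation, 598 nm emission was recorded immediately and after 30 minutes.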
Numbers without * were called inactive; [ ] = remark or other dose. Calls follow the shape of the dose curve; as a rule, active = well fitted curve in the direction sought with a large enough effect; inconclusive = small, poorly fitted or top-dose-only effect, or another doubt; inactive = no such curve, though single readings can be large; an effect the other way counts as inactive or inconclusive. Potency is read from the fitted curve at half-maximal effect.

O=[N+]([O-])c1ccc(C(c2ccc([N+](=O)[O-])cc2)c2ccc([N+](=O)[O-])cc2)cc1 was read as JMJD2A Tudor inh inconclusive, PLK1 PBD inh -5% and HP1b binding inh -20%[57 µM].
Screening CN1CCN(c2ccccc2NC(=O)c2ccc(-c3ccc(Cl)c(Cl)c3)o2)CC1 returned G9a block 49%, JMJD2A Tudor inh 50µM*, BAZ2B block -7%, PLK1 PBD inh 4%, HP1b binding inh -2% and Sfp inh 7%.
Screening OC[C@H]1O[C@@H](n2cnc3cc(Cl)c(Cl)cc32)[C@H](O)[C@H]1O returned G9a block inconclusive and Sfp inh 11%.
For O=[N+]([O-])O[C@H]1CO[C@H]2[C@H]1OC[C@@H]2O[N+](=O)[O-] the results were G9a block 21%[21.5 µM] and Sfp inh 26%.
CSc1ncc(/C=C2/C(=O)NC(=O)N(c3ccc(C)cc3)C2=O)cn1 was read as G9a block 10µM*, JMJD2A Tudor inh -18%, BAZ2B block -38%, PLK1 PBD inh 9.5µM*, HP1b binding inh -5% and Sfp inh 45µM*.
`CN(C)P(=NC(=S)c1cccn1C)(N(C)C)N(C)C` gave G9a block 10µM*, JMJD2A Tudor inh 40µM*, BAZ2B block inconclusive, PLK1 PBD inh inconclusive, HP1b binding inh -10% and Sfp inh -24%.
Screening CC(=O)OO returned G9a block 26%[59 µM] and Sfp inh 15%.
For CCCCn1c(O)c(C=NCCN2CCCCC2)c(=O)[nH]c1=O the results were G9a block 79µM*, JMJD2A Tudor inh -5%, BAZ2B block -2%, PLK1 PBD inh -4%, HP1b binding inh 14% and Sfp inh 13%.
`C=CCc1cc(C=C2C(=O)N(C)C(=O)N(C)C2=O)cc(OCC)c1OCc1ccccc1` gave G9a block 3%, JMJD2A Tudor inh inconclusive, BAZ2B block 3%, PLK1 PBD inh 7.5µM*, HP1b binding inh 290% and Sfp inh 32µM*.
`CC(C)c1cc2c(c(O)c1O)[C@]1(C(=O)O)CCCC(C)(C)C1CC2` (some centres not stated) gave G9a block -38%[2.33 µM] and Sfp inh -108%.
O=C1NC(=O)C(=Cc2ccccc2Oc2ccc(F)cc2)C(=O)N1 was read as G9a block 10µM*, JMJD2A Tudor inh -2%, BAZ2B block 16%, PLK1 PBD inh 12µM*, HP1b binding inh 42% and Sfp inh 45µM*.
Screening Clc1ccc2c(c1)C(c1ccccc1Cl)=NCc1nnc(N3CCN(CCOc4ccccc4)CC3)n1-2 returned G9a block inconclusive, JMJD2A Tudor inh -31%, BAZ2B block 45µM*, PLK1 PBD inh -2%, HP1b binding inh -8% and Sfp inh -23%.
Screening CN1C(=O)N(C)C(=O)C2(Cc3ccccc3N3CCOCC32)C1=O (configuration not stated) returned G9a block -3%[12.7 µM], JMJD2A Tudor inh -15%, BAZ2B block -13%, PLK1 PBD inh -2%, HP1b binding inh 37% and Sfp inh 20%.
Screening CCCCN(CC)c1c([N+](=O)[O-])cc(C(F)(F)F)cc1[N+](=O)[O-] returned Sfp inh 8%.
Screening COC(=O)[C@@H]1C[C@@]2(O)[C@@H](O)[C@@H](O)[C@@H](O)C[C@H]2N1Cc1cccnc1 returned Sfp inh 39%.
`CC(=O)OCC1=C(C(=O)O)N2C(=O)[C@@H](N)[C@@H]2SC1` gave G9a block 0%[5.15 µM] and Sfp inh 22µM*.
`C[C@H](NC(=O)[C@@H](N)Cc1ccc(O)cc1)C(=O)N[C@@H](Cc1ccccc1)C(=O)N[C@@H](Cc1ccccc1)C(N)=O` gave G9a block 19%[59 µM] and Sfp inh -8%.

Source: PubChem BioAssay (National Center for Advancing Translational Sciences (NCATS))
